Test results: the supplement of paper PMC10849652
The full data set covers some 8,800 targets. This sample favours those with a hit. About 0.5% of all pairs of compound and target were hits. Unmarked numbers belong to inactive results.

compound: Cn1cncc1[C@@](N)(c1ccc(Cl)cc1)c1ccc2c(c1)c(-c1cccc(Cl)c1)cc(=O)n2C [tipifarnib]; assay: log2 fold change, soluble protein after heating vs DMSO (PISA); higher = thermal stabilisation; K562 lysate, 10 uM; active = over 0.2 and 3.5 SD of the protein, either way, in both replicates (recomputed)
Procedure, shortened: (§1)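 Dounce homogenisation of K562 pellets in PBS pH 7.4 with 1 mM MgCl2 produced a crude extract, used at 1 mg/mL protein. Exposure to 10 μM compound lasted 30 min, and aliquots were then heated for 3 min across 48°C-58°C, pooled and brought to 0.5% NP-40 at 4°C. The supernatant after 21,000xg for 90 min was quantified by TMTpro 16plex LC-MS/MS with channel sums equalised. Duplicate values are given as log-two fold change in thermal stability relative to solvent controls.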

Chain of UniProt Q7Z4Q2 (Q7Z4Q2 whole entry, looked up): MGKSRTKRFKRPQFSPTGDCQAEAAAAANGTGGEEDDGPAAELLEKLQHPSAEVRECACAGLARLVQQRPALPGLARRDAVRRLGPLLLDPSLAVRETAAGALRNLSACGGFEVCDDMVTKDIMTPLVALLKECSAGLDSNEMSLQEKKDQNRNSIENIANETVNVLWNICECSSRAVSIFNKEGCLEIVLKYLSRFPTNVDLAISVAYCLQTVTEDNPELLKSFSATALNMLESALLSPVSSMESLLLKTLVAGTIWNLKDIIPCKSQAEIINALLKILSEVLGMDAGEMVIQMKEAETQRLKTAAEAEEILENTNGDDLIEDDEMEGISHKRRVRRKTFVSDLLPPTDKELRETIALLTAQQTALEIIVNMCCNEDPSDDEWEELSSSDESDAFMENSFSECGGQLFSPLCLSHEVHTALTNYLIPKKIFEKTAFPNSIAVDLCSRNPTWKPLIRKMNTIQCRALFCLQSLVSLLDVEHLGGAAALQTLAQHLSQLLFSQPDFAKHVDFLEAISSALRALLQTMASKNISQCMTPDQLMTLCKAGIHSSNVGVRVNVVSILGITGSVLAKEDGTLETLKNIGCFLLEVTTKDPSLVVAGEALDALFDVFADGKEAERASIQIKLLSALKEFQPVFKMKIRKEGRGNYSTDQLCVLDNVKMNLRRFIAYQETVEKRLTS
Chain of UniProt Q9BXW7 (Q9BXW7 whole entry, looked up): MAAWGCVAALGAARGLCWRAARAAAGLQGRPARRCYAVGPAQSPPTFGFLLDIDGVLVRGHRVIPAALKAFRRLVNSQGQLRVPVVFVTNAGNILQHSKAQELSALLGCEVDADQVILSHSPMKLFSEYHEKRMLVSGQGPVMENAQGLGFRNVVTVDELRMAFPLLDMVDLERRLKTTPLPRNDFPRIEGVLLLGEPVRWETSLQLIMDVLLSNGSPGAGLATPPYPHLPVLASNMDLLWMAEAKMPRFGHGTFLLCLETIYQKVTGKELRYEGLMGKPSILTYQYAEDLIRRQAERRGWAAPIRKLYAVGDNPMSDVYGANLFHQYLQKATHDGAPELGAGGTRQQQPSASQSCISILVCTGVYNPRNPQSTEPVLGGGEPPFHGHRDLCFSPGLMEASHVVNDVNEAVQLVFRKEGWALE
Chain of UniProt Q8NEC7 (Q8NEC7 whole entry, looked up): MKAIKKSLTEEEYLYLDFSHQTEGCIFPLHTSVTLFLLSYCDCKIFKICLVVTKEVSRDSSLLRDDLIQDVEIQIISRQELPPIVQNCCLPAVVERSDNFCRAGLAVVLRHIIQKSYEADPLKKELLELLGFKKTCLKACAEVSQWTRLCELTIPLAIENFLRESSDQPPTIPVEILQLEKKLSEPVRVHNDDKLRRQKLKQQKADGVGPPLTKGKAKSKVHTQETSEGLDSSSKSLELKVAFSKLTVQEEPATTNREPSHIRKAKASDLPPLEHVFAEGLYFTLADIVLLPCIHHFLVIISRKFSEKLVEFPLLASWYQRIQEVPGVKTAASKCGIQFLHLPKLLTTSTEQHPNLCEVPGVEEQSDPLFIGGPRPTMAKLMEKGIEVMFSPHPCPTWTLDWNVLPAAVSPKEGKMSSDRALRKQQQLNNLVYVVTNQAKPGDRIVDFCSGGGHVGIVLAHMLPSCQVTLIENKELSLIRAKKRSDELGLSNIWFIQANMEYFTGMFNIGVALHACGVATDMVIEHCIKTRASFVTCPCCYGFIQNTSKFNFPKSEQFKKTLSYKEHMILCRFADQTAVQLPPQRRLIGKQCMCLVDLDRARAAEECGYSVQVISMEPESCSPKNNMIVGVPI
Chain of UniProt P13598 (P13598 whole entry, looked up): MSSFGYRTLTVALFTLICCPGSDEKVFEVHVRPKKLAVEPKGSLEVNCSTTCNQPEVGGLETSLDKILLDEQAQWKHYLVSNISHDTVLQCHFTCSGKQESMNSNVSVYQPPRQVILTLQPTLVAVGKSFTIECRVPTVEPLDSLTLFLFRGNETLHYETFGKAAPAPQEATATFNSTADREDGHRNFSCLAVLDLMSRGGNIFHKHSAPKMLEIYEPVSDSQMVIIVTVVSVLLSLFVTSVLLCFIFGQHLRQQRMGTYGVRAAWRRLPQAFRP
Chain of UniProt Q9Y6M1 (Q9Y6M1 whole entry, looked up): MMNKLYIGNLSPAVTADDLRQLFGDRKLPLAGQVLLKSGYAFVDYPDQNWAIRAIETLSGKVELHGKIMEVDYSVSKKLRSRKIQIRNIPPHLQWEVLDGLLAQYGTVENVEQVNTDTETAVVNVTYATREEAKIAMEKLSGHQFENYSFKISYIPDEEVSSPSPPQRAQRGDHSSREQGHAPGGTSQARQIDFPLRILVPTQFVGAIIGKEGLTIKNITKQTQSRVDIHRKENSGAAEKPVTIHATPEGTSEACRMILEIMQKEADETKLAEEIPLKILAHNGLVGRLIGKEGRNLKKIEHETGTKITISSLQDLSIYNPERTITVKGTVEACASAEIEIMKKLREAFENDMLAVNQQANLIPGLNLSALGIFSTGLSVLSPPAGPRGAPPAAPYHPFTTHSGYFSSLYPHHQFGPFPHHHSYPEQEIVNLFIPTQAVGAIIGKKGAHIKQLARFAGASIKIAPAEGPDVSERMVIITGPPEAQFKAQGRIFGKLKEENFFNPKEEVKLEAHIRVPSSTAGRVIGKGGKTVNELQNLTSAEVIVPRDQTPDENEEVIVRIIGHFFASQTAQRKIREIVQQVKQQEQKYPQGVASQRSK
Chain of UniProt O15379 (O15379 whole entry, looked up): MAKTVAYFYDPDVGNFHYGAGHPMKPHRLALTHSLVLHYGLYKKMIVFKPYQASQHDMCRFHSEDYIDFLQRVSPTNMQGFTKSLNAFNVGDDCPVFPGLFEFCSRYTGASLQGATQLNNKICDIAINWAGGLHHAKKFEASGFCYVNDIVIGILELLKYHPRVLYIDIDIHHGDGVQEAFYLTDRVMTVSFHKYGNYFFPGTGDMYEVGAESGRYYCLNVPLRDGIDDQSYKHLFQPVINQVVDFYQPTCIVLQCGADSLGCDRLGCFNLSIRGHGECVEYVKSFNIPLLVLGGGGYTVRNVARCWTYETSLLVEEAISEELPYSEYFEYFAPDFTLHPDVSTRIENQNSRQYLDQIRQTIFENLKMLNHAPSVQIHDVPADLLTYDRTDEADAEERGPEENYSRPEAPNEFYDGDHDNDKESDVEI
Chain of UniProt Q92805 (Q92805 whole entry, looked up): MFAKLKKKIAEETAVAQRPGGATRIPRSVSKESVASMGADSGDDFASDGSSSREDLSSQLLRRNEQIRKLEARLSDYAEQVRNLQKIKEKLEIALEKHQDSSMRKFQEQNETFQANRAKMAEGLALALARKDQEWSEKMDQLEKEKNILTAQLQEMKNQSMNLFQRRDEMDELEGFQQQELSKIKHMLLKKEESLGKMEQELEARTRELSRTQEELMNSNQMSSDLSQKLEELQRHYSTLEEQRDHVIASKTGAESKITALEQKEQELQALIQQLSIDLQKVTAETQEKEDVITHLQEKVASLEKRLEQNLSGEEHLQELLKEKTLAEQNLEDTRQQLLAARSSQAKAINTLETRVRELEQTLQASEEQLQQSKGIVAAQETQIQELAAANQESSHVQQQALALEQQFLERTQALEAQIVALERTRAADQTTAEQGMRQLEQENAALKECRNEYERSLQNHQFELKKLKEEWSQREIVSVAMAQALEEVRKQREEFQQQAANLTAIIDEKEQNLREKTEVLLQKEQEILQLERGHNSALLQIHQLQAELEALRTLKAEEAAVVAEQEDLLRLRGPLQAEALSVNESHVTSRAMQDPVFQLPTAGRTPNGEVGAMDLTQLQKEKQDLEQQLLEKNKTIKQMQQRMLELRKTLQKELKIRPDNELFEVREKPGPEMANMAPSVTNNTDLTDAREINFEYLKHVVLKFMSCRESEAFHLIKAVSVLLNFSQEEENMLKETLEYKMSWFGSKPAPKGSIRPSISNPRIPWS
Chain of UniProt Q9BVP2 (Q9BVP2 whole entry, looked up): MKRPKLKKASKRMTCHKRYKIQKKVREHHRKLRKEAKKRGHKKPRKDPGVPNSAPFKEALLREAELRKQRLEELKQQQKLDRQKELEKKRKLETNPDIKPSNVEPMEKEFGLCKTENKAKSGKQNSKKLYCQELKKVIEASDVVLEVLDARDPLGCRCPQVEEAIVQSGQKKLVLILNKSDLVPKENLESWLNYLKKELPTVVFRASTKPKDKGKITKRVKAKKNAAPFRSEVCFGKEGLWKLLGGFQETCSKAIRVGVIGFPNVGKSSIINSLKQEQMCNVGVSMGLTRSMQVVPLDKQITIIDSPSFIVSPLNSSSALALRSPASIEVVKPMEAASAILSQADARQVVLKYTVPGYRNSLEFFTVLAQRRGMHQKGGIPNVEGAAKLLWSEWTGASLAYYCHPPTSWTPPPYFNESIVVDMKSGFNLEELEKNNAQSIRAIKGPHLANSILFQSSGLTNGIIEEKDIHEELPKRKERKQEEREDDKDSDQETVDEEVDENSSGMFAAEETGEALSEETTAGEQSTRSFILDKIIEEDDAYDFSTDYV
Chain of UniProt P08236 (P08236 whole entry, looked up): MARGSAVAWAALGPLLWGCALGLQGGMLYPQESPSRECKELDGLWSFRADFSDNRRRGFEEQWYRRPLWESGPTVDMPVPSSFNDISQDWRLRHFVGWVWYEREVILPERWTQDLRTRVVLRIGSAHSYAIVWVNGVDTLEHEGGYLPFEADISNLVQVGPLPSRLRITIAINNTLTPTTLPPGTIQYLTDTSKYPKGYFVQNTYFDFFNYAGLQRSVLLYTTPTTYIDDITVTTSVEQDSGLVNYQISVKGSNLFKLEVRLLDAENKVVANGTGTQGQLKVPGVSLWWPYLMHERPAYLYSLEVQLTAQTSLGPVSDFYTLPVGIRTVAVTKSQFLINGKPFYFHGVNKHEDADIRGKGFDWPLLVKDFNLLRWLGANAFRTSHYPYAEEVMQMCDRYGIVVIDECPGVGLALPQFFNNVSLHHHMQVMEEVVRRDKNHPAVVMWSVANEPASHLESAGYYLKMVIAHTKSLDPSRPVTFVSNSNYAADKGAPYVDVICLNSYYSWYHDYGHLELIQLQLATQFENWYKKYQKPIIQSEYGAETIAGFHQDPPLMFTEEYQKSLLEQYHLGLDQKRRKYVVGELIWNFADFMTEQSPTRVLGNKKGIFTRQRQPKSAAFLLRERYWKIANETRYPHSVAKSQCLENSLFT

For HMGB1 (UniProt P09429), which log2 fold change is on record?
Its log2 fold change is 0.026.

How did the log2 fold change turn out when IGF2BP2 (UniProt Q9Y6M1) was run?
Its log2 fold change is 0.028.

Which log2 fold change does the source give for GNB1 (UniProt P62873) here?
Its log2 fold change is 0.019.

For IRAK1 (UniProt P51617), which log2 fold change is on record?
Its log2 fold change is 0.016.

Which log2 fold change does the source give for GRK6 isoform 2 (UniProt P43250) here?
Its log2 fold change is 0.

With ICAM2 (UniProt P13598) as the target, how does the log2 fold change read?
The log2 fold change was -0.016.

With IMMT (UniProt C9J406) as the target, how does the log2 fold change read?
Its log2 fold change is -0.03.

With GUSB (UniProt P08236) as the target, how does the log2 fold change read?
The log2 fold change was -0.066.

For HSPA14 (UniProt Q0VDF9), which log2 fold change is on record?
The log2 fold change was 0.021.

How did the log2 fold change turn out when HNRNPH2 (UniProt P55795) was run?
Its log2 fold change is -0.003.

HDAC6 (UniProt Q9UBN7) was tested. Which log2 fold change did it give?
Its log2 fold change is 0.024.

Which log2 fold change does the source give for HSP90AA4P (UniProt Q58FG1) here?
Its log2 fold change is 0.01.

Which log2 fold change does the source give for KHK isoform 2 (UniProt P50053) here?
Its log2 fold change is -0.043.

For GTF3C3 (UniProt Q9Y5Q9), which log2 fold change is on record?
The log2 fold change was -0.057.

With H4C1 (UniProt P62805) as the target, how does the log2 fold change read?
Its log2 fold change is 0.

For HSPB1 (UniProt P04792), which log2 fold change is on record?
Its log2 fold change is -0.006.

Which log2 fold change does the source give for GNL3 (UniProt Q9BVP2) here?
The log2 fold change was 0.013.

KDM5C (UniProt P41229) was tested. Which log2 fold change did it give?
The log2 fold change was 0.037.

GOLGA1 (UniProt Q92805) was tested. Which log2 fold change did it give?
The log2 fold change was -0.099.

KATNBL1 (UniProt Q9H079) was tested. Which log2 fold change did it give?
Its log2 fold change is 0.198.

Which log2 fold change does the source give for HNRNPM (UniProt P52272) here?
The log2 fold change was -0.112.

With HEATR3 (UniProt Q7Z4Q2) as the target, how does the log2 fold change read?
The log2 fold change was 0.019.

For HNRNPUL1 (UniProt Q9BUJ2), which log2 fold change is on record?
Its log2 fold change is 0.019.

With HDGFL2 isoform 2 (UniProt Q7Z4V5) as the target, how does the log2 fold change read?
The log2 fold change was 0.003.

HNRNPLL (UniProt Q8WVV9) was tested. Which log2 fold change did it give?
Its log2 fold change is -0.008.

For HDAC3 (UniProt O15379), which log2 fold change is on record?
The log2 fold change was -0.102.

How did the log2 fold change turn out when IMPDH1 isoform 6 (UniProt P20839) was run?
The log2 fold change was -0.017.

Which log2 fold change does the source give for HDHD5 (UniProt Q9BXW7) here?
The log2 fold change was -0.008.

Which log2 fold change does the source give for KDM6A (UniProt O15550) here?
Its log2 fold change is -0.031.

How did the log2 fold change turn out when ILKAP (UniProt Q9H0C8) was run?
Its log2 fold change is -0.005.

Which log2 fold change does the source give for IRF2BPL (UniProt Q9H1B7) here?
Its log2 fold change is -0.069.

With GSTP1 (UniProt P09211) as the target, how does the log2 fold change read?
The log2 fold change was 0.029.

With GLUL (UniProt P15104) as the target, how does the log2 fold change read?
The log2 fold change was 0.027.

GSE1 (UniProt Q14687) was tested. Which log2 fold change did it give?
Its log2 fold change is -0.02.

GSTCD (UniProt Q8NEC7) was tested. Which log2 fold change did it give?
The log2 fold change was 0.01.

Which log2 fold change does the source give for HMGN4 (UniProt O00479) here?
Its log2 fold change is 0.001.

compound: NC(=O)Nc1cc(-c2cccc(F)c2)sc1C(=O)N[C@H]1CCCNC1; assay: as above
Procedure, shortened: as §1

HMGB1 (UniProt P09429) was tested. Which log2 fold change did it give?
Its log2 fold change is -0.021.

With IGF2BP2 (UniProt Q9Y6M1) as the target, how does the log2 fold change read?
The log2 fold change was 0.06.

Which log2 fold change does the source give for GNB1 (UniProt P62873) here?
The log2 fold change was -0.137.

IRAK1 (UniProt P51617) was tested. Which log2 fold change did it give?
The log2 fold change was 0.373 (active).

GRK6 isoform 2 (UniProt P43250) was tested. Which log2 fold change did it give?
The log2 fold change was 0.012.

For ICAM2 (UniProt P13598), which log2 fold change is on record?
Its log2 fold change is -0.018.

For IMMT (UniProt C9J406), which log2 fold change is on record?
The log2 fold change was 0.

Which log2 fold change does the source give for GUSB (UniProt P08236) here?
Its log2 fold change is -0.041.

For HSPA14 (UniProt Q0VDF9), which log2 fold change is on record?
Its log2 fold change is 0.037.

Which log2 fold change does the source give for HNRNPH2 (UniProt P55795) here?
Its log2 fold change is 0.014.

HDAC6 (UniProt Q9UBN7) was tested. Which log2 fold change did it give?
The log2 fold change was -0.01.

Which log2 fold change does the source give for HSP90AA4P (UniProt Q58FG1) here?
Its log2 fold change is -0.065.

With KHK isoform 2 (UniProt P50053) as the target, how does the log2 fold change read?
The log2 fold change was -0.019.

For GTF3C3 (UniProt Q9Y5Q9), which log2 fold change is on record?
The log2 fold change was 0.031.

H4C1 (UniProt P62805) was tested. Which log2 fold change did it give?
The log2 fold change was -0.032.

For HSPB1 (UniProt P04792), which log2 fold change is on record?
Its log2 fold change is 0.006.

For GNL3 (UniProt Q9BVP2), which log2 fold change is on record?
The log2 fold change was 0.038.

With KDM5C (UniProt P41229) as the target, how does the log2 fold change read?
Its log2 fold change is 0.032.

With GOLGA1 (UniProt Q92805) as the target, how does the log2 fold change read?
Its log2 fold change is 0.042.

For KATNBL1 (UniProt Q9H079), which log2 fold change is on record?
Its log2 fold change is 0.158.

With HNRNPM (UniProt P52272) as the target, how does the log2 fold change read?
The log2 fold change was 0.054.

For HEATR3 (UniProt Q7Z4Q2), which log2 fold change is on record?
Its log2 fold change is 0.033.

HNRNPUL1 (UniProt Q9BUJ2) was tested. Which log2 fold change did it give?
The log2 fold change was 0.045.

Which log2 fold change does the source give for HDGFL2 isoform 2 (UniProt Q7Z4V5) here?
Its log2 fold change is 0.011.

How did the log2 fold change turn out when HNRNPLL (UniProt Q8WVV9) was run?
Its log2 fold change is 0.001.

HDAC3 (UniProt O15379) was tested. Which log2 fold change did it give?
Its log2 fold change is 0.038.

For IMPDH1 isoform 6 (UniProt P20839), which log2 fold change is on record?
Its log2 fold change is -0.007.

For HDHD5 (UniProt Q9BXW7), which log2 fold change is on record?
Its log2 fold change is 0.028.

How did the log2 fold change turn out when KDM6A (UniProt O15550) was run?
Its log2 fold change is 0.002.

With ILKAP (UniProt Q9H0C8) as the target, how does the log2 fold change read?
Its log2 fold change is 0.005.

How did the log2 fold change turn out when IRF2BPL (UniProt Q9H1B7) was run?
The log2 fold change was -0.01.

How did the log2 fold change turn out when GSTP1 (UniProt P09211) was run?
The log2 fold change was -0.029.

For GLUL (UniProt P15104), which log2 fold change is on record?
Its log2 fold change is -0.032.

For GSE1 (UniProt Q14687), which log2 fold change is on record?
The log2 fold change was 0.059.

Which log2 fold change does the source give for GSTCD (UniProt Q8NEC7) here?
The log2 fold change was 0.08.

How did the log2 fold change turn out when HMGN4 (UniProt O00479) was run?
Its log2 fold change is -0.019.
